Source: PubChem BioAssay (Broad Institute)
TcdB GH inh: TcdB glycohydrolase inhibitors, primary screen, biochemical, single point, plate reader; inhibition, % at 9.99 µM; hit rate 0.24% among 350,000; TcdB glycohydrolase enzymatic assay; AID 652162, 2013; in the data active = inhibition above about 10%
Target sequence (P18177 whole entry, looked up): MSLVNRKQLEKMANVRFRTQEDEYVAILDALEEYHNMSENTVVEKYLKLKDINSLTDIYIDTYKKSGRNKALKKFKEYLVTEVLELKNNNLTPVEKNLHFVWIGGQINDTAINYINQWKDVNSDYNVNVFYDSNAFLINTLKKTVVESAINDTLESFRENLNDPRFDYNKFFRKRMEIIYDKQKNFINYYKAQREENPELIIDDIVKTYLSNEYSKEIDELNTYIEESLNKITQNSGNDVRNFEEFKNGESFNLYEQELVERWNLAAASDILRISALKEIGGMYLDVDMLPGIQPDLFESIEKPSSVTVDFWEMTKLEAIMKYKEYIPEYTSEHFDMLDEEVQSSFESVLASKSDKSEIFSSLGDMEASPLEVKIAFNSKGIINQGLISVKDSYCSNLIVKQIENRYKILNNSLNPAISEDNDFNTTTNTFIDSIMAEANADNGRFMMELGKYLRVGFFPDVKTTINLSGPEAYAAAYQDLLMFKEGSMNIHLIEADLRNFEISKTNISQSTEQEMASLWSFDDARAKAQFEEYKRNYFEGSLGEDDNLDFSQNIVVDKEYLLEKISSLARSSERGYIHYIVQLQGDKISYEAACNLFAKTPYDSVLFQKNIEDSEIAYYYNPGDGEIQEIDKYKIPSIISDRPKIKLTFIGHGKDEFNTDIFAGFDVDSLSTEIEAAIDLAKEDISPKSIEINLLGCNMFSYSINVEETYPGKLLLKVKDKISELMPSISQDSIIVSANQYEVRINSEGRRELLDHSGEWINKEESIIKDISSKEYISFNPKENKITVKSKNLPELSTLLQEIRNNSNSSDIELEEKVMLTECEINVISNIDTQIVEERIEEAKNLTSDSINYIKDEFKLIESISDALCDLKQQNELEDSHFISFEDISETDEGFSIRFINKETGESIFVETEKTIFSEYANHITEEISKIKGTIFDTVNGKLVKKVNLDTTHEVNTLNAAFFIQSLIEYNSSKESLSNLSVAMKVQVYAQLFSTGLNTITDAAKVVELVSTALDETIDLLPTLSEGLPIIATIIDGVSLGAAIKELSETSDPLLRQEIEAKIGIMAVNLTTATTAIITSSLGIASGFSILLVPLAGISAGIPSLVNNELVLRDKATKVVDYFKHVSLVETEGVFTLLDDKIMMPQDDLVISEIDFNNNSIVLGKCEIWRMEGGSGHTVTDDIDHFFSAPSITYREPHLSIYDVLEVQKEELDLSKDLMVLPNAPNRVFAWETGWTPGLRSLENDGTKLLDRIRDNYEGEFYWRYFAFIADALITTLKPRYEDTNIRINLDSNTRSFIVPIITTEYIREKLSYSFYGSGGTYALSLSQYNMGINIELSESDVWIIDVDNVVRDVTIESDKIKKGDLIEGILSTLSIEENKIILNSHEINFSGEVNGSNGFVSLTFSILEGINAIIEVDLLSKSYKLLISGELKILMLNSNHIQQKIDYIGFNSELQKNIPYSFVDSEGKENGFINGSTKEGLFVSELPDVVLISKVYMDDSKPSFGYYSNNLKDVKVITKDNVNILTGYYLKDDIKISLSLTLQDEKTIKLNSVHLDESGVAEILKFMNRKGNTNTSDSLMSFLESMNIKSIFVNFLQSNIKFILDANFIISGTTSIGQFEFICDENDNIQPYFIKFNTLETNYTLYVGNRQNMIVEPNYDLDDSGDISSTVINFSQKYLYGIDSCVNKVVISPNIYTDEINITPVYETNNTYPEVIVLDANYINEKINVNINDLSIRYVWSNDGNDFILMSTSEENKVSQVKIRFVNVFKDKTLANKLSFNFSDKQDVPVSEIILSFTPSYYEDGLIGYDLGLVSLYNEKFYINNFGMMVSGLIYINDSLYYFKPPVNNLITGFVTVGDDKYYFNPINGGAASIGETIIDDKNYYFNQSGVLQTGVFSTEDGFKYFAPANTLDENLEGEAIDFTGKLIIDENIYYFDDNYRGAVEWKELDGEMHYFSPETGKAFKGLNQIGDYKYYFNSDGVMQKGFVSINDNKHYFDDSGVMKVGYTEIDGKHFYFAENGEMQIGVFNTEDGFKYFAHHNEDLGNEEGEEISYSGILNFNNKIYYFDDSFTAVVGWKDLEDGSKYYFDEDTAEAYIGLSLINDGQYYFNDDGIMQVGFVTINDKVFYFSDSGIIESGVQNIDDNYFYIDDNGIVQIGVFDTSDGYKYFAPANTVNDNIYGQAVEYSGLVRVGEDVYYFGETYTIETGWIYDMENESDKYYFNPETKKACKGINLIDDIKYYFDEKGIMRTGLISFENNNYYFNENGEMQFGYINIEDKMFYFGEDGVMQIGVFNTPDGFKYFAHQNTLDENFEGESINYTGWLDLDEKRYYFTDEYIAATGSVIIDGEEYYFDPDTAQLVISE
FadD28 binding: inhibitors of FadD28 bisubstrate probe binding, primary screen, biochemical, fluorescence polarization, single point. Mycobacterium tuberculosis FadD28 fatty-acid-AMP ligase. inhibition, % at 12.5 µM. hit rate 0.22% among 360,000; in the data active = inhibition above about 8.5%, passing the limit was not always enough
BH1578 lux ind: inducers of Vibrio cholerae quorum light production without autoinducers, primary screen, BH1578 luxS cqsA deficient, single point. V. cholerae BH1578 lux reporter, luminescence, 6 h. activation, % at 18.7 µM. hit rate 0.16% among 350,000. AID 588436, 2011; in the data active = activation mostly above about 9.7%, no sharp cut-off
Mtb BioA inh: M. tuberculosis BioA enzyme inhibitors, primary screen, biochemical, plate reader, single point, HTS; 7,8-diaminopelargonic acid synthase BioA (Mycobacterium tuberculosis); purified M. tuberculosis BioA enzyme; inhibition, % at 9.99 µM; hit rate 0.096% among 360,000; AID 602481, 2012; in the data active = inhibition above about 40%
* = called active by the depositor. A selection: hits, their analogues and other compounds. The true share with any hit is near 0.54%.

What do the screens show for `COC(=O)/C=C/C(=O)Nc1cccnc1`?
FadD28 binding: 2; BH1578 lux ind: 1; Mtb BioA inh: -1

Results for COc1cccc(NC(=O)C[C@H]2CC[C@H]3[C@H](COc4ccc(NC(=O)C5CCC5)cc4C(=O)N3C)O2)c1 ?
TcdB GH inh: -1

What do the screens show for `COC(=O)c1ccc(Cn2cc(C(F)(F)F)cc([N+](=O)[O-])c2=O)cc1`?
TcdB GH inh: 0; FadD28 binding: -3; BH1578 lux ind: active

What do the screens show for `ON=Cc1ccnc2ccccc12`?
TcdB GH inh: 2; FadD28 binding: -3; BH1578 lux ind: 1; Mtb BioA inh: -1

What do the screens show for `COc1ccc(NC(=O)N(C)C[C@@H]2OCCCC[C@H](C)Oc3ccc(NS(=O)(=O)c4ccc(C)cc4)cc3C(=O)N([C@H](C)CO)C[C@@H]2C)cc1`?
TcdB GH inh: 0; Mtb BioA inh: -1

Results for C[C@H]1CN([C@@H](C)CO)C(=O)c2cc(NC(=O)Cc3ccccc3)ccc2O[C@H]1CN(C)C(=O)Nc1ccc2c(c1)OCO2 ?
Mtb BioA inh: -2

What do the screens show for `Cc1nn(-c2ccccc2)c(C)c1NC(=O)COC(=O)CCc1ccccc1`?
TcdB GH inh: 0; FadD28 binding: -3; BH1578 lux ind: inactive; Mtb BioA inh: 1

What do the screens show for `O=C(C1CCC1)N1CC[C@@H]2[C@@H](CO)Nc3ccc(Br)cc3[C@@H]21`?
TcdB GH inh: 0

What do the screens show for `S=c1[nH]nc2ccccn12`?
TcdB GH inh: 26*; FadD28 binding: 0; BH1578 lux ind: -1; Mtb BioA inh: -1

Results for COc1cc(/C=N/Nc2nc3ccccc3[nH]2)ccc1O ?
TcdB GH inh: 20*; FadD28 binding: 2; BH1578 lux ind: 0; Mtb BioA inh: 2

What do the screens show for `Cc1nc(C)c(-c2csc(Nc3ccc(O)c(C(=O)O)c3)n2)s1`?
TcdB GH inh: 4; FadD28 binding: 17*; BH1578 lux ind: -1; Mtb BioA inh: 3

Results for Cc1ccc(C(=O)Nc2ccc(O)cc2C(=O)O)cc1C ?
TcdB GH inh: 20*; FadD28 binding: 0; BH1578 lux ind: 4; Mtb BioA inh: -1

Results for O=C(c1ccccc1)c1cccn1CC(=O)N1CCCCCC1 ?
FadD28 binding: 0; BH1578 lux ind: inactive

Results for CCC(=O)c1cn(CC(=O)Nc2cccc(C)c2C)c2ccccc12 ?
TcdB GH inh: 14*; FadD28 binding: 0; BH1578 lux ind: 0; Mtb BioA inh: 1

How did CC(=O)Nc1cccc(Oc2ncnc3scc(-c4ccccc4)c23)c1 do in these assays?
FadD28 binding: -8; BH1578 lux ind: 0; Mtb BioA inh: 2

What do the screens show for `Cc1nc2ccccc2nc1OCC(=O)Nc1ccc(F)cc1`?
TcdB GH inh: 12*; FadD28 binding: -1; BH1578 lux ind: 0

How did COC(=O)c1ccc(COc2ccc(Cl)cc2)o1 do in these assays?
TcdB GH inh: -1; FadD28 binding: -1; BH1578 lux ind: inactive; Mtb BioA inh: -1

Results for Cc1cc(NC(=O)CSc2cn(CCNC(=O)c3ccccc3)c3ccccc23)no1 ?
FadD28 binding: -3; BH1578 lux ind: 0; Mtb BioA inh: -1

What do the screens show for `C[C@H](CO)N1C[C@H](C)[C@@H](CN(C)Cc2ccc3c(c2)OCO3)Oc2ccc(NC(=O)Cc3ccccc3)cc2CC1=O`?
TcdB GH inh: 0; Mtb BioA inh: 4

How did Cc1nn(C)cc1-c1n[nH]c(=S)n1-c1ccc(F)cc1 do in these assays?
TcdB GH inh: 10*; FadD28 binding: 1; BH1578 lux ind: 0

Results for CCN(CCCNc1cc2c(c(N)c1S(=O)(=O)O)C(=O)c1ccccc1C2=O)c1ccccc1 ?
TcdB GH inh: 2; FadD28 binding: 29*; BH1578 lux ind: -1; Mtb BioA inh: -1

How did O=C(NNC(=O)c1ccccc1O)c1ccc(Cl)cc1 do in these assays?
FadD28 binding: 1; BH1578 lux ind: 0; Mtb BioA inh: -1

Results for Cc1cc(C)nc(SCC(=O)c2ccc(O)c(O)c2)n1 ?
TcdB GH inh: 11*; FadD28 binding: 0; BH1578 lux ind: 0; Mtb BioA inh: 0

How did CC(=O)C(Sc1nc(N(C)C)nc(N(C)C)n1)C(=O)Nc1ccccc1 (configuration not stated) do in these assays?
TcdB GH inh: -2; FadD28 binding: -1; BH1578 lux ind: inactive; Mtb BioA inh: 12

How did Oc1ccc(/C=N/N(Cc2ccccc2)c2ccccc2)c(O)c1O do in these assays?
TcdB GH inh: -4; FadD28 binding: 16*; BH1578 lux ind: -1

What do the screens show for `COc1ccc(C=NNC(=O)c2cc(C)oc2C)cc1O`?
TcdB GH inh: 10*; FadD28 binding: -3; BH1578 lux ind: -8; Mtb BioA inh: 0

How did CCOc1ccc(-c2nc(C#N)c(N3CCN(CC)CC3)o2)cc1 do in these assays?
FadD28 binding: -5; BH1578 lux ind: inactive; Mtb BioA inh: 0

What do the screens show for `COc1ccc(S(=O)(=O)Nc2ccc3c(c2)C(=O)N([C@@H](C)CO)C[C@H](C)[C@@H](CN(C)C(=O)NC2CCCCC2)O3)cc1`?
TcdB GH inh: -1; Mtb BioA inh: -1

What do the screens show for `O=S(=O)(Cc1cccc(F)c1)c1c[nH]c2ccccc12`?
TcdB GH inh: 15*; FadD28 binding: -5; BH1578 lux ind: 0; Mtb BioA inh: 1

Results for COCCCN1C(=O)c2ccc(C(=O)Nc3cccc(OC)c3)cc2C1=O ?
FadD28 binding: -1; BH1578 lux ind: inactive; Mtb BioA inh: -1

Results for Nc1ccc(N=Nc2ccc(O)cc2)c(N)n1 ?
TcdB GH inh: 20*; FadD28 binding: 0; BH1578 lux ind: -1

Results for CN(C)C(=O)C[C@H]1C=C[C@@H](NC(=O)Nc2cccc(F)c2)[C@@H](CO)O1 ?
TcdB GH inh: -2; Mtb BioA inh: -2

What do the screens show for `CCCNC(=O)N1CC2(CCN(S(C)(=O)=O)CC2)c2c(n(C)c3cc(OC)ccc23)[C@H]1CO`?
TcdB GH inh: 0

Results for Nc1ccc(C(=O)Nc2ccc3c(O)cc(S(=O)(=O)O)cc3c2)cc1 ?
TcdB GH inh: 1; FadD28 binding: 15*; BH1578 lux ind: inactive; Mtb BioA inh: 5

How did CN1C(=O)C(c2nnc(Nc3cccc4ccccc34)s2)C2CC1(C)Oc1ccccc12 (configuration not stated) do in these assays?
TcdB GH inh: 11*; FadD28 binding: -1; BH1578 lux ind: inactive

What do the screens show for `O=C(NC(=S)Nc1ccc(N2CCOCC2)cc1)c1ccccc1`?
TcdB GH inh: 23*; FadD28 binding: -1; BH1578 lux ind: 0; Mtb BioA inh: 2

What do the screens show for `CCCn1nnnc1NCc1ccccc1OCC`?
TcdB GH inh: 1; FadD28 binding: 0; BH1578 lux ind: 0; Mtb BioA inh: -1

What do the screens show for `COc1ccc(C(=O)Nc2c(-c3cccs3)c(=O)c3ccccc3n2C)cc1`?
TcdB GH inh: 11*; FadD28 binding: 0; BH1578 lux ind: inactive
